This is an account of results in ChEMBL document CHEMBL4513146, “CO-ADD screening of Karazin Kharkiv National University (Ukraine) compounds”.

Structures are written as SMILES. Results with a measured potency or affinity are listed apart.

In the experiment the test system is Staphylococcus aureus. Conditions: Concentration 32 ug.mL-1;; ASSAY_TEST Inhibition of Bacterial Growth; detection method Absorption (OD600); MEDIA CAMHB; plate type 384well; NBS; CORNING #3640; time 18 hr.
Take `O=S(=O)(c1ccc2nncn2c1)N(Cc1ccccc1F)c1ccc(F)c(F)c1`: the Inhibition is given as -7.25%.

On to `CCOC(=O)c1ccccc1NC(=O)CSc1nc2ccccc2n2c(C(C)C)nnc12`, for which the Inhibition is reported as 6%. Take `CCCNC(=O)Cn1nc2nc(Nc3ccc(F)cc3)ccn2c1=O`: the Inhibition worked out at 8.25%. `Cc1nnc2ccc(S(=O)(=O)N(Cc3ccc(F)cc3)c3cc(F)cc(F)c3)cn12`: the Inhibition is recorded as 4.18%. The value for `COc1cccc(Sc2nc3ccccc3n3c(=O)n(CC(=O)Nc4ccc(C)c(C)c4)nc23)c1` was 2.16%; that for `CCc1ccc(N(Cc2ccc(F)cc2)S(=O)(=O)c2cccn3c(CC)nnc23)cc1` was 19.9%; that for `COc1ccccc1N1CCN(C(=O)CSc2nc3ccccc3n3cnnc23)CC1` was 11.06%. Then `COc1cccc(-n2ccn3c(SCc4cccc(C)c4)nnc3c2=O)c1`, with 13.81%. With `CCc1nnc2c(=O)n(CC(=O)Nc3cccc(C#N)c3)c3ccccc3n12`, the Inhibition worked out at 13.48%. The value for `Cc1cc2nn(CC(=O)NC3CCCCC3)c(=O)n2c(Nc2ccc(F)c(C)c2)n1` was 11.08%. Regarding `Cc1ccccc1Cn1nc2c(=O)n(-c3ccc(Br)cc3)ccn2c1=O`, the Inhibition was 4.33%. Regarding `Cc1nnc2ccc(S(=O)(=O)N(Cc3cc(F)cc(F)c3)c3ccccc3)cn12`, the Inhibition was 12.61%.

With `CCOC(=O)c1ccc(NC(=O)Cn2nc3ccc(-c4ccc(Cl)cc4)nn3c2=O)cc1`, the Inhibition was 7.47%. With `C=Cc1ccc(CN(c2ccc(Cl)cc2)S(=O)(=O)c2cccn3c(C)nnc23)cc1`, the Inhibition is listed as 6.06%. The value for `COc1ccccc1N1CCN(C(=O)Cn2nc3ccc(-c4ccc(C)c(C)c4)nn3c2=O)CC1` was 13.88%. Consider `O=C(Cn1nc2c(Sc3ccccc3)nccn2c1=O)Nc1ccc2c(c1)OCO2`, for which the Inhibition is recorded as -26.09%. Then `Cc1cccc(-c2nc(CSc3nc4ccccc4n4c(C(C)C)nnc34)c(C)o2)c1`, with 9.08%.

Take `COc1ccc(-c2cc3c4nn(CC(=O)N5CCCc6ccccc65)c(=O)n4ccn3n2)cc1`: the Inhibition was 6.07%. Then `Cc1cc2nn(CC(=O)NCc3ccco3)c(=O)n2c(Nc2ccc(C)c(F)c2)n1`, with 0.2%. Then `Cc1ccccc1Oc1nccn2c(=O)n(CC(=O)Nc3ccc(C#N)cc3)nc12`, with 8.67%. `O=C(Cn1nc2c(N3CCOCC3)nccn2c1=O)Nc1ccc2c(c1)OCO2`: the Inhibition amounted to 15.61%. Then `Cc1ccc(-c2cc3c4nn(CC(=O)Nc5ccc6c(c5)OCO6)c(=O)n4ccn3n2)cc1C`, with -8.73%; and `CCCCOc1ccc(-c2cc3c4nnc(SCC(=O)Nc5ccccc5Cl)n4ccn3n2)cc1`, with 3.41%.

Consider `CCOC(=O)c1ccccc1NC(=O)Cn1nc2ccc(C(=O)Nc3ccc(OC)cc3)cn2c1=O`, for which the Inhibition is recorded as 0.2%.
